CF NFkB inh: blocks PAF-induced NF-kB reporter in cystic fibrosis cells | actives 0.86% (n = 360,000) | KKLEB NF-kB-GFP reporter, GFP fluorescence overnight | AID 588850 | inhibition, % at 5 µM;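 active = at least 50% inhibition at 5 µM, scaled per plate between neutral and stimulator controls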;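 note: PAF is a Pseudomonas aeruginosa culture filtrate used as stimulus; plate controls were PAF-stimulated DMSO wells for no effect and unstimulated DMSO wells for full effect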
Peg3 prom inh: Peg3 promoter activity inhibition; AID 588405; actives 1.7% (n = 360,000); inhibition, % at 20 µM; HeLa PEG-Prom luciferase reporter, luminescence, overnight;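 active = inhibition of at least 50% at 20 µM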
MITF TRPM1 inh: inhibitors of MITF-driven TRPM1 promoter in melanoma cells. SK-MEL-5 TRPM1 promoter luciferase, 24 h. actives 0.83% (n = 330,000). inhibition, % at 12.5 µM;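 active = mean inhibition across replicates of 60% or more, whatever share of single replicates reaches that level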
CHOP inh: CHOP inhibition in unfolded protein response | CHO-K1 CHOP-promoter luciferase, tunicamycin-induced, 15-18 h | inhibition, % at 10 µM | actives 3.8% (n = 220,000);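 active = compounds that reduced the stress-induced luciferase reporter signal by more than about 70% of percent inhibition, limit read from the data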;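 note: 0% = tunicamycin plus vehicle and 100% = wells without tunicamycin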
HIF-2a block: inhibitors of HIF-2a; 786-0 RCC cells HIF-2a reporter, luciferase luminescence, overnight; inhibition, % at 18.8 µM; actives 0.72% (n = 360,000); AID 624352;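 active = inhibition of the luminescence signal of 40% or more relative to plate controls, in a single-dose primary screen at 18.75 µM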
KKLEB tox: counter-screen for CF NF-kB inhibitors: cytotoxicity; KKLEB CF airway cells viability, ATPlite luminescence, overnight; stronger effect = lower value; cells stimulated with P. aeruginosa culture filtrate; activity change (cytotoxicity), % at 5 µM; actives 0.36% (n = 360,000);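 active = corrected activity change at or below -50% at 5 µM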
An asterisk follows results filed as active; x = not tested or not shown. The list is not random: actives were taken first. Their share in the collection is about 4.3%.

SMILES	CF NFkB inh	Peg3 prom inh	MITF TRPM1 inh	CHOP inh	HIF-2a block	KKLEB tox
CC1Cc2ccccc2N1C(=O)Cn1cc(C(F)(F)F)ccc1=O (stereo unspecified)	-9	13	x	x	2	9
Cc1ccc(N2CCN(C(=O)CNS(=O)(=O)c3ccc(Br)s3)CC2C)cc1 (stereo unspecified)	-2	26	-17	72*	4	2
Cc1csc(NC(=O)CSc2nnc(NC(=O)NC(C)(C)C)s2)n1	7	-134	-18	x	-96	5
OCC#CCSc1nnc(-c2ccc(Br)cc2)o1	-4	-112	-26	2	-134	-1
CCC(C)CCN1CCN=C1Nc1ccccc1 (stereo unspecified)	3	9	3	x	6	0
Cc1cc(NC(=O)c2cc3n(n2)C(C(F)(F)F)CC(c2ccco2)N3)n(-c2ccccc2)n1 (stereo unspecified)	25	11	0	76*	18	-7
CCN(CC)CCNc1ncnc2c1sc1nc(N3CCOCC3)c3c(c12)CC(C)(C)SC3	38	104*	-6	22	34	-41
CN(c1ccccc1)S(=O)(=O)c1ccc(NC(=O)c2ccc(-c3ccccc3)cc2)cc1	-12	13	13	70	8	12
O=C(CCc1ccc(S(=O)(=O)N2CCOCC2)cc1)OCC(=O)c1ccccc1F	-17	6	0	x	6	5
Cc1cccc(Nc2nc(NCc3ccco3)c3ccccc3n2)c1	18	85*	7	69	-86	-5
O=C(O)[C@@H](O)[C@H](O)C(=O)O	4	-1	0	x	2	-61*
CCOC(=O)c1c(NC(=O)COC(=O)Cn2cnc3ccccc32)sc2c1CCC(C)C2 (stereo unspecified)	18	1	4	72*	-15	-2
c1ccc(-c2nnc(SCc3ccncc3)o2)cc1	-9	-57	x	x	-134	2
CCn1nc(C)c(CNC(=O)c2ccc(OC3CCN(Cc4ccccn4)CC3)cc2)c1C	-12	15	40	x	9	2
CCOc1ccc2c(=O)c(Oc3ccccc3)c(C)oc2c1	5	-7	-5	76*	-19	-15
O=C(COC(=O)c1cncc(Br)c1)NCc1ccc(Cl)cc1	11	9	0	5	17	-19
Cc1ccc(NC(=S)Nc2ccc(Cl)c(Cl)c2)c(OC(F)F)c1	2	16	-1	82*	-25	7
O=C(CO/N=C/c1ccc(Cl)cc1Cl)NNC(=O)c1cccc(Cl)c1	-3	2	-4	74*	14	5
CCN(CC)S(=O)(=O)c1ccc(C)c(C)c1	1	12	-1	5	15	-1
COc1ccc(CN(C(=S)Nc2ccccc2)C2CC(=O)N(c3ccc(Cl)cc3)C2=O)cc1 (stereo unspecified)	0	19	13	72*	12	-2
CCN1CCc2c(sc(NC(=O)c3cc4ccccc4cc3OC)c2C(N)=O)C1	-16	110*	37	x	26	-17
COc1ccc(-n2cc(CN[C@H]3CCCCNC3=O)c(-c3cccc(F)c3)n2)cc1	23	-15	-16	19	-17	-10
CCCC(=O)NC(c1ccccc1Cl)c1c(O)ccc2ccccc12 (stereo unspecified)	13	33	5	15	25	-18
C[C@]12C=CC(=O)C=C1CC[C@@H]1[C@@H]2[C@@H](O)C[C@@]2(C)[C@H]1CC[C@]2(O)C(=O)COC(=O)CCC(=O)NCCc1ccc(O)cc1	80*	-23	x	x	13	34
CC(=O)c1ccc(OCC(=O)Nc2nnc(C3CC3)s2)cc1	-8	2	x	x	0	16
SMILES	CF NFkB inh	Peg3 prom inh	MITF TRPM1 inh	CHOP inh	HIF-2a block	KKLEB tox
C#CCOCCOCCOCCNc1nc(N2CCN(C(=O)CCCCCCCCCCNC(=O)[C@@H](CCSC)n3cc(CCO)nn3)CC2)nc(N2CCN(C(=O)CCCCCCCCCCNC(=O)[C@H]([C@@H](C)CC)n3cc(CCCCN=C(N)N)nn3)CC2)n1	-10	-2	63*	x	-2	13
CCSc1nnc(NC(=O)c2cc(-c3ccc(C)c(C)c3O)n[nH]2)s1	8	15	-3	88*	-16	0
CCOC(=O)N1CCN(C(=O)c2ccc(Cn3c(=S)[nH]c4cc5c(cc4c3=O)OCO5)cc2)CC1	3	8	63*	41	8	18
Cc1cc(C)c(NC(=O)CNC(=O)c2ccccc2OCc2c(C)noc2C)c(C)c1	9	10	2	x	9	4
CCc1ccc(N=c2c([N+](=O)[O-])nn(-c3ccc4c(c3)OCCO4)n2O)cc1	-10	-165	5	9	-119	4
Cc1ccc(NC(=O)CCNS(=O)(=O)c2cccc3nonc23)cc1	12	4	7	75*	22	-6
COc1ccc(/C=C2\SC(=S)N(CCC(=O)N3CCCCC3CCO)C2=O)cc1 (stereo unspecified)	6	-4	-3	x	58*	5
CCCCNC(=S)NNc1c(Cl)cc(Cl)cc1Cl	0	11	7	82*	18	5
O=C(O)CCCN1C(=O)/C(=C/c2cn(-c3ccccc3)nc2-c2cccs2)SC1=S	37	14	-3	85*	20	-19
O=C(c1ccc(COc2ccccc2Br)o1)N1N=C(C(F)F)CC1(O)C(F)F (stereo unspecified)	3	14	3	89*	13	-8
c1ccc2c(c1)CCN(c1nc(CN3CCOCC3)nc3sc4c(c13)CCCC4)C2	21	13	3	85*	17	-12
CCOc1ccc(NC2c3ccccc3C(=O)N2Cc2ccco2)cc1 (stereo unspecified)	1	-1	x	73*	14	4
Cc1c(Cl)c([N+](=O)[O-])nn1CCCC(=O)N(Cc1ccccc1)Cc1ccccc1	7	32	2	73*	24	-7
CCCCC(CC)COC(=O)CCCCC(=O)OCC(CC)CCCC (stereo unspecified)	4	3	4	x	15	-14
O=C(Nc1nnc(-c2ccco2)s1)c1ccccc1	-10	-61	-18	-12	-48	-2
COc1ccc(-c2nnn(Cc3ccccc3)n2)cc1OC	-11	-28	-25	x	-71	-6
CN1CCc2c(sc(NC(=O)c3ccco3)c2C(N)=O)C1	0	-34	-12	x	-53	0
CCN1CCN(S(=O)(=O)c2ccc(Cl)c(C(=O)N(C)Cc3ccc(Cl)cc3Cl)c2)CC1	10	3	12	x	17	-5
NC(CCc1ccccc1)c1csc(Nc2ccc(C(F)(F)F)cn2)n1 (stereo unspecified)	18	110*	x	x	15	-12
CC(C)c1ccccc1NC(=O)COC(=O)c1cccnc1	-14	11	11	x	10	3

High-throughput results: PubChem BioAssay, several laboratories
